# Inconclusive results are not listed. The source made the active and inactive calls. Rule for the calls: active = hit-call score of the fitted dose curve at least 0.9, where 1 is the maximum; inconclusive = response in the unintended direction; inactive = score below 0.9.
# Legend:
# [1] = biological target: human Serotonin, 5-Hydroxytryptamine Receptor 5A (5HT5A), HTR5A (gene 3361) (UniProt P47898); test: NVS_GPCR_h5HT5A: NovaScreen (NVS) G Protein-Coupled Receptor Assay for human Serotonin, 5-Hydroxytryptamine Receptor 5A (5HT5A) (AID 2283251)
# Sequence of human Serotonin, 5-Hydroxytryptamine Receptor 5A (5HT5A), HTR5A (gene 3361) (P47898 whole entry, looked up): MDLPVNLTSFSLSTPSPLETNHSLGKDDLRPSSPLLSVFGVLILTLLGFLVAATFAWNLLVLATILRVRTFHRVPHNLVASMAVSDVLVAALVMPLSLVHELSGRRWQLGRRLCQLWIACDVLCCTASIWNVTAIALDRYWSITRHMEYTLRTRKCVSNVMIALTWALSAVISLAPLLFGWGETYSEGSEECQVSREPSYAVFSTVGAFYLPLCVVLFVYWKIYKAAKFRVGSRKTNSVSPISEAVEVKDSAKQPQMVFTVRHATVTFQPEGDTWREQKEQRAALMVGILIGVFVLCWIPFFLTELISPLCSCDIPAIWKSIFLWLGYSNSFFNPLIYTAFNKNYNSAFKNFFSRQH
# Summary of the method: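 Cell-free radioligand displacement binding on HEK293-derived membrane protein, 1 h incubation, filter-based scintillation counting. Primary screen in duplicate at 25 uM, actives followed in concentration series; loss of signal fitted versus DMSO.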
# [2] = biological target: human Adrenergic, Beta 1 Receptor (Adrb1), ADRB1 (gene 153) (UniProt P08588); test: NVS_GPCR_hAdrb1: NovaScreen (NVS) G Protein-Coupled Receptor Assay for human Adrenergic, Beta 1 Receptor (Adrb1) (AID 2283258)
# Sequence of human Adrenergic, Beta 1 Receptor (Adrb1), ADRB1 (gene 153) (P08588 whole entry, looked up): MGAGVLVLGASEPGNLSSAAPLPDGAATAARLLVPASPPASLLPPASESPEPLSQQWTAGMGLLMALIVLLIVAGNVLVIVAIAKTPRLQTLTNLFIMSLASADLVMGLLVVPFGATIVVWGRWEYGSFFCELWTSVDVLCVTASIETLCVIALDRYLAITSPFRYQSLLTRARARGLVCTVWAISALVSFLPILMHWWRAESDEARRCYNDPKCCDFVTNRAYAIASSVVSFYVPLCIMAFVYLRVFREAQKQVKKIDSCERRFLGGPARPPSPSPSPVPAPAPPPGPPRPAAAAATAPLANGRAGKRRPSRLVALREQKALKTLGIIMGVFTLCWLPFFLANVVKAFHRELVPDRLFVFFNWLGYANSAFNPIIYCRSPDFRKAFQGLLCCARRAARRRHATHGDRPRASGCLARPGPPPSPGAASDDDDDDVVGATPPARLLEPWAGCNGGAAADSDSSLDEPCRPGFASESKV
# Summary of the method: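 Cell-free radioligand displacement on receptor from human neuroepithelioma cells; 2 h after dosing, filter-based scintillation counting. Primary screen in duplicate at 25 uM, actives retested in concentration series; loss of signal vs DMSO baseline.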
# [3] = tested on: rat Monoamine Oxidase, MAO-A, Central (MAOAC), gene 29253; test: NVS_ENZ_rMAOAC: NovaScreen (NVS) Enzymatic Assay for rat Monoamine Oxidase, MAO-A, Central (MAOAC) (AID 2283243);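 note: potency refers to inhibition seen as signal drop below DMSO baseline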
# Summary of the method: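 Steps: rat brain protein extract dosed with test chemical (25 uM, duplicate, primary); incubated 1.5 h; radiolabelled product separated from substrate and counted. Signal loss versus DMSO scored as inhibition.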
# [4] = biological target: human Adenosine A1 Receptor (AdoRA1), ADORA1 (gene 134) (UniProt P30542); test: NVS_GPCR_hAdoRA1: NovaScreen (NVS) G Protein-Coupled Receptor Assay for human Adenosine A1 Receptor (AdoRA1) (AID 2283254)
# Sequence of human Adenosine A1 Receptor (AdoRA1), ADORA1 (gene 134) (P30542 whole entry, looked up): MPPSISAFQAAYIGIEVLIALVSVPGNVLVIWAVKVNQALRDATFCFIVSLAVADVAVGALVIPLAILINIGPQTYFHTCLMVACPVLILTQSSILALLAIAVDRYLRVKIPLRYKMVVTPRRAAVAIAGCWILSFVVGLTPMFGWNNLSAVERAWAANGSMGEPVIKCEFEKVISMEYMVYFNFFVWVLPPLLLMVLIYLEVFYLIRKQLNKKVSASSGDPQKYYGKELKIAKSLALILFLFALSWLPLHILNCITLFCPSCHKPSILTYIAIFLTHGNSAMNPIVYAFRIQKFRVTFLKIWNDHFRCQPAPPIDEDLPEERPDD
# Summary of the method: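 Each chemical is first tested twice at 25 uM, actives later in dilution series, against a radioligand bound to human cortex membranes; after 1 h, filter-retained counts are compared with DMSO controls, lower signal indicating displacement.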
# [5] = biological target: human Adenosine A2a Receptor (AdoRA2a), ADORA2A (gene 135) (UniProt P29274); test: NVS_GPCR_hAdoRA2a: NovaScreen (NVS) G Protein-Coupled Receptor Assay for human Adenosine A2a Receptor (AdoRA2a) (AID 2283256)
# Sequence of human Adenosine A2a Receptor (AdoRA2a), ADORA2A (gene 135) (P29274 whole entry, looked up): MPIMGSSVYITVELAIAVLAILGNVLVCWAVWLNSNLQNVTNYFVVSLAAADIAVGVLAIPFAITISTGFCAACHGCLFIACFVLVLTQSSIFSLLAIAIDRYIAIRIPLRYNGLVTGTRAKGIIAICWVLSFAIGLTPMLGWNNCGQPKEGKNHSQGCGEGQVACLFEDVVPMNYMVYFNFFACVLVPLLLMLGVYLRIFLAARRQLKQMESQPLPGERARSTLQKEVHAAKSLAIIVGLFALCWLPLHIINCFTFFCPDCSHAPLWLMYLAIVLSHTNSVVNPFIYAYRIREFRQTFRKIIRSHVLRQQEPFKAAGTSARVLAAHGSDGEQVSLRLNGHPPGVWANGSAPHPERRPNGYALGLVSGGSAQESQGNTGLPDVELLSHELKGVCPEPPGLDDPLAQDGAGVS
# Summary of the method: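 Radioligand displacement on HEK293-derived membrane protein, cell-free; filter-based scintillation counting 1.5 hours after dosing, loss of signal vs DMSO. Single-point duplicate screen at 25 uM, actives retested in concentration series.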
# [6] = biological target: guinea pig Opioid, Kappa 1 Receptor (OpiateK), OPRK1 (gene 100135587) (UniProt P41144); test: NVS_GPCR_gOpiateK: NovaScreen (NVS) G Protein-Coupled Receptor Assay for guinea pig Opioid, Kappa 1 Receptor (OpiateK) (AID 2283252);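 note: radioligand displacement from kappa opioid receptor in guinea pig cerebellar membranes; active means reduced radioligand binding relative to DMSO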
# Sequence of guinea pig Opioid, Kappa 1 Receptor (OpiateK), OPRK1 (gene 100135587) (P41144 whole entry, looked up): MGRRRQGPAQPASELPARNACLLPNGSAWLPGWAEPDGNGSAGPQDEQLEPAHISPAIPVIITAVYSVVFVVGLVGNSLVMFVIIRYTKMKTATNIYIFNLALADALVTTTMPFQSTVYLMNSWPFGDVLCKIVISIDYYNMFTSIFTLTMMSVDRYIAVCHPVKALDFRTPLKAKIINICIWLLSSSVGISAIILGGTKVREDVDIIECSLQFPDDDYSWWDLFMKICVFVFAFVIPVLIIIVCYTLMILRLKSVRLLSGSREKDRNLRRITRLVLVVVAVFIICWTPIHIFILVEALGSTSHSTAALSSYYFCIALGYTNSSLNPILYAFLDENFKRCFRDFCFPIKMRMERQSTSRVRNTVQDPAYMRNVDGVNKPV
# Summary of the method: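 Signal is scintillation counts of filter-trapped radioligand bound to guinea pig cerebellar membrane receptor, measured 2 hours post-dosing. Activity is loss of binding versus DMSO, first at 25 uM in duplicate, then as concentration series for actives.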
# [7] = biological target: sheep Cyclooxygenase-1 (Cox1), PTGS1 (gene 443551) (UniProt P05979); test: NVS_ENZ_oCOX1: NovaScreen (NVS) Enzymatic Assay for sheep Cyclooxygenase-1 (Cox1) (AID 2283239);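 note: actives reduce cyclooxygenase activity so potencies are for inhibitors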
# Sequence of sheep Cyclooxygenase-1 (Cox1), PTGS1 (gene 443551) (P05979 whole entry, looked up): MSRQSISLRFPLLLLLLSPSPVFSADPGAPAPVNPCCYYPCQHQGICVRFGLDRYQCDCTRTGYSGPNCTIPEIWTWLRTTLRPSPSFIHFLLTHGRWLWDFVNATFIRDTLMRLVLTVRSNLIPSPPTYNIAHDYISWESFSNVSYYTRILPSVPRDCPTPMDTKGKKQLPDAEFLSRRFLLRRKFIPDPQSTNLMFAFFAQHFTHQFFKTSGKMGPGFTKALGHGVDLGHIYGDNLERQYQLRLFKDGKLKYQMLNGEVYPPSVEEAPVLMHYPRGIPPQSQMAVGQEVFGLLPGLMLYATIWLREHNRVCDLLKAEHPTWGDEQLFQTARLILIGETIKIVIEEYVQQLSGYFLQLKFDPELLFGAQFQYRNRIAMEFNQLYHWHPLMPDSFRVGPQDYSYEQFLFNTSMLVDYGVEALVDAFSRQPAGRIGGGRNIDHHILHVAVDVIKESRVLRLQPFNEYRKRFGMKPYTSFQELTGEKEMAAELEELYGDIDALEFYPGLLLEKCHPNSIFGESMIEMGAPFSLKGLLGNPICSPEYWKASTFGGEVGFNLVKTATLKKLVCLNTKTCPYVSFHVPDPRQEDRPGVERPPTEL
# Summary of the method: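 Cell-free colorimetric assay of enzyme activity in a native extract of ovine seminal vesicles. Absorbance was read 0.66 hour after compound addition. Loss of signal relative to the DMSO negative control was scored, with actives from the 25 uM duplicate primary screen retested in concentration series.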
# [8] = biological target: rat Monoamine Oxidase, MAO-B, Central (MAOBC), Maob (gene 25750) (UniProt P19643); test: NVS_ENZ_rMAOBC: NovaScreen (NVS) Enzymatic Assay for rat Monoamine Oxidase, MAO-B, Central (MAOBC) (AID 2283238)
# Sequence of rat Monoamine Oxidase, MAO-B, Central (MAOBC), Maob (gene 25750) (P19643 whole entry, looked up): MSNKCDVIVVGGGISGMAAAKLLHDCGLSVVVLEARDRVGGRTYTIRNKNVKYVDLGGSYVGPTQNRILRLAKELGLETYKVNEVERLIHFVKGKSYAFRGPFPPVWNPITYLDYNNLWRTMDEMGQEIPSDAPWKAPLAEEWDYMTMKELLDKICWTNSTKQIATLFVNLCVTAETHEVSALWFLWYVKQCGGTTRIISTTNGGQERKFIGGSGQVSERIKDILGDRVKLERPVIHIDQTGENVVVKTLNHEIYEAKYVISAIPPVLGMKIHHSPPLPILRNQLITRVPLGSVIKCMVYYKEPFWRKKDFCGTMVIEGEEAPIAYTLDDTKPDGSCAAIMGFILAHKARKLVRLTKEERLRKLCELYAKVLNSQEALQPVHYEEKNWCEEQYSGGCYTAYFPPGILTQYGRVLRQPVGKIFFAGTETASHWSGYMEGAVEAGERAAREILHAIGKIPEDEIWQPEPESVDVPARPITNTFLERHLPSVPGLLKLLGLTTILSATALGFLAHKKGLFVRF
# Summary of the method: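 Compounds were first tested in duplicate at 25 uM against MAO-B from rat brain tissue; those passing the inhibition threshold were retested in concentration series up to 50 uM. Radiodetection by scintillation counting at 1.17 h, analysed against DMSO baseline.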
# [9] = biological target: guinea pig Leukotriene D4 Receptor (LTD4), CYSLTR1 (gene 100135514) (UniProt Q2NNR5); test: NVS_GPCR_gLTD4: NovaScreen (NVS) G Protein-Coupled Receptor Assay for guinea pig Leukotriene D4 Receptor (LTD4) (AID 2283248)
# Sequence of guinea pig Leukotriene D4 Receptor (LTD4), CYSLTR1 (gene 100135514) (Q2NNR5 whole entry, looked up): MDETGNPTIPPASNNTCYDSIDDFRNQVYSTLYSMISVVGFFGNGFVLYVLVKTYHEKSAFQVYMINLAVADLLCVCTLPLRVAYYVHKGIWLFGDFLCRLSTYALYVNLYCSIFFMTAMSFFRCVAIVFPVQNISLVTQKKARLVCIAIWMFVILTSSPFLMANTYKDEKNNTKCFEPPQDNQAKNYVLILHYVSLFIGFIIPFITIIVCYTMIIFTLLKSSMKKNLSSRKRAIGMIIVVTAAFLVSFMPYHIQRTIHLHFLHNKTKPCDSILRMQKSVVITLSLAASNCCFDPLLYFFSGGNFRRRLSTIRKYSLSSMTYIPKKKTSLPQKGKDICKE
# Summary of the method: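 Radioligand displacement on guinea pig lung membranes, 1 h incubation, filtration and scintillation counting; DMSO as negative control. Duplicate 25 uM primary screen, then singleton concentration-response up to 50 uM.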
# [10] = biological target: human Serotonin, 5-Hydroxytryptamine Receptor 7 (5HT7), HTR7 (gene 3363) (UniProt P34969); test: NVS_GPCR_h5HT7: NovaScreen (NVS) G Protein-Coupled Receptor Assay for human Serotonin, 5-Hydroxytryptamine Receptor 7 (5HT7) (AID 2283255);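 note: hits reduce specific radioligand binding relative to DMSO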
# Sequence of human Serotonin, 5-Hydroxytryptamine Receptor 7 (5HT7), HTR7 (gene 3363) (P34969 whole entry, looked up): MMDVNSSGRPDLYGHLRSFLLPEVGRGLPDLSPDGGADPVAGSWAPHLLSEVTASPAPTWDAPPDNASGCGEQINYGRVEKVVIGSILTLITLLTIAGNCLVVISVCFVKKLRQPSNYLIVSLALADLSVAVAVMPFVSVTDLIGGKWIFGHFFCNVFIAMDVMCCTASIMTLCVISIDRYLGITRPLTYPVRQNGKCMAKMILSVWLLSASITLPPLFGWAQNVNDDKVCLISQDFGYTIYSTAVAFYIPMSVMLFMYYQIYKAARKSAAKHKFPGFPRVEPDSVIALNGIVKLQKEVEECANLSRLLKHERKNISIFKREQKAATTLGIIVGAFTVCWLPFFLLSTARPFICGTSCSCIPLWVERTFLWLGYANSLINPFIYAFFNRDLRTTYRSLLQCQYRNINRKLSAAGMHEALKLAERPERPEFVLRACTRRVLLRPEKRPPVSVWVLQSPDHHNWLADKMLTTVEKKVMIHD
# Summary of the method: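 Radioligand displacement on membranes from CHO cells expressing human 5HT7, 1 h incubation, filter-based scintillation counting. Primary screen used a single 25 uM concentration in duplicate; actives were followed up in concentration series.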
# [11] = tested on: bovine Angiotensin II Receptor Type 2 (AT2), gene 407157; test: NVS_GPCR_bAT2: NovaScreen (NVS) G Protein-Coupled Receptor Assay for bovine Angiotensin II Receptor Type 2 (AT2) (AID 2283240)
# Summary of the method: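 Radioligand displacement on bovine cerebellar membranes, 1 hour incubation, filter-based scintillation counting; loss of signal vs DMSO. Duplicate single-point screen at 25 uM, then concentration-response to 50 uM maximum.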
# [12] = tested on: guinea pig Leukotriene B4 Receptor (LTB4), gene 100379538; test: NVS_GPCR_gLTB4: NovaScreen (NVS) G Protein-Coupled Receptor Assay for guinea pig Leukotriene B4 Receptor (LTB4) (AID 2283247)
# Summary of the method: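 Radioligand displacement on guinea pig spleen membranes, filter-based scintillation counting 2 h after dosing. Primary duplicate single point at 25 uM; hits over threshold (e.g. 30% inhibition) run in concentration-response up to 50 uM, DMSO baseline.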
# [13] = biological target: human Serotonin, 5-Hydroxytryptamine Receptor 6 (5HT6), HTR6 (gene 3362) (UniProt P50406); test: NVS_GPCR_h5HT6: NovaScreen (NVS) G Protein-Coupled Receptor Assay for human Serotonin, 5-Hydroxytryptamine Receptor 6 (5HT6) (AID 2283253)
# Sequence of human Serotonin, 5-Hydroxytryptamine Receptor 6 (5HT6), HTR6 (gene 3362) (P50406 whole entry, looked up): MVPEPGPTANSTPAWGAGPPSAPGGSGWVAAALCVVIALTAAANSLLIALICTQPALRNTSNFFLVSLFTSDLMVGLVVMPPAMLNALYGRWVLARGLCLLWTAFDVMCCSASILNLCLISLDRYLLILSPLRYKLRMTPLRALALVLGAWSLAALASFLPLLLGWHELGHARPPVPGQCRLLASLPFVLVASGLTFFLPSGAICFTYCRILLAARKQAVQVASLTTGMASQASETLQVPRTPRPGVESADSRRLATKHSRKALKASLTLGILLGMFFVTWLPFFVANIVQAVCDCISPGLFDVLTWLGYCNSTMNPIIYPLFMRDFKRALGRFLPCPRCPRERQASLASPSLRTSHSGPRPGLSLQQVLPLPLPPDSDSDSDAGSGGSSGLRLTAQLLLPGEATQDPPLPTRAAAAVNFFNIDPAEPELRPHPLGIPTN
# Summary of the method: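 Radioligand binding to 5HT6 in HEK293-derived membranes, cell-free, 1 h after dosing; bound ligand measured by filter-based scintillation counting. Primary screen in duplicate at 25 uM; actives retested in concentration series.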
# [14] = biological target: rat Monoamine Oxidase, MAO-B, Peripheral (MAOBP), Maob (gene 25750) (UniProt P19643); test: NVS_ENZ_rMAOBP: NovaScreen (NVS) Enzymatic Assay for rat Monoamine Oxidase, MAO-B, Peripheral (MAOBP) (AID 2283242)
# Sequence of rat Monoamine Oxidase, MAO-B, Peripheral (MAOBP), Maob (gene 25750) (P19643 whole entry, looked up): as the sequence (P19643 whole entry, looked up) above
# Protocol: NVS_ENZ_rMAOBP is a biochemical, single-readout assay that uses extracted gene-proteins from Rat brain in a tissue-based cell-free assay. Measurements were taken 1.17 hours after chemical dosing in a 96-well plate.NVS_ENZ_rMAOBP is one of one assay component(s) measured or calculated from the NVS_ENZ_rMAOBP assay. It is designed to make measurements of enzyme activity, a form of enzyme reporter, as detected with scintillation counting signals by Lysate-based radiodetection technology.Data from the assay component NVS_ENZ_rMAOBP was analyzed into 1 assay endpoint. This assay endpoint, NVS_ENZ_rMAOBP, was analyzed in the positive analysis fitting direction relative to DMSO as the negative control and baseline of activity. Using a type of enzyme reporter, loss-of-signal activity can be used to understand changes in the enzymatic activity as they relate to the gene Maob. Furthermore, this assay endpoint can be referred to as a primary readout, because this assay has produced multiple assay endpoints where this one serves a enzymatic activity function. To generalize the intended target to other relatable targets, this assay endpoint is annotated to the oxidoreductase intended target family, where the subfamily is monoamine oxidase. […]
compound,measurement,setting,value
CCCCN(CCCC)SN(C)C(=O)Oc1cccc2c1OC(C)(C)C2,outcome,[1],inactive
same,outcome,[2],inactive
Cc1ccc2c(c1N)C(=O)c1ccccc1C2=O,AC50,[3],25 µM (active)
same,AC50,[4],16.3 µM (active)
same,AC50,[5],4.77 µM (active)
Cc1cc(C)c(C(=O)P(=O)(c2ccccc2)c2ccccc2)c(C)c1,AC50,[6],25 µM (active)
same,AC50,[4],36 µM (active)
O=c1[nH]c2ccccc2c(=O)o1,AC50,[7],4.96 µM (active)
Nc1ccc(Cl)cc1,outcome,[7],inactive
CCOP(=S)(S)OCC,outcome,[7],inactive
Cc1ccc(O)cc1C,AC50,[8],47 µM (active)
ClC(Cl)c1ccccc1,outcome,[9],inactive
c1nc[nH]n1,outcome,[9],inactive
O=c1ssc(Cl)c1Cl,outcome,[7],inactive
CCNc1nc(Cl)nc(NC(C)(C)C)n1,outcome,[4],inactive
Nc1cc2c3c(c1)C(c1ccccc1)=N[C@@H](NC(=O)c1cccnc1)C(=O)N3CC2,AC50,[7],15.1 µM (active)
same,outcome,[10],inactive
CCOP(=S)(OCC)SCS(=O)(=O)CC,AC50,[3],7.29 µM (active)
CCOP(=S)(Oc1ccc([N+](=O)[O-])cc1)c1ccccc1 (centres undefined),outcome,[2],inactive
CCOP(=S)(OCC)SCSCC,outcome,[7],inactive
Cc1ccc(N)cc1N,outcome,[11],inactive
CC(=O)c1ccc(-c2ccccc2)cc1,AC50,[3],18.6 µM (active)
CCC(C)(C)c1ccc(O)cc1,AC50,[12],25 µM (active)
same,outcome,[13],inactive
O=[N+]([O-])c1cc(Cl)ccc1Cl,outcome,[5],inactive
Nc1ccc2ccccc2c1,AC50,[3],19.4 µM (active)
[N-]=[N+]=[N-],outcome,[8],inactive
CCOC(=O)c1ccccc1C(=O)OCC,outcome,[14],inactive
same,AC50,[3],15.2 µM (active)
